# Data: PubChem BioAssay (EPA / NIEHS)
# Values joined by “and” are separate entries in the source; they are usually repeats but may differ in a detail not shown here. Equal entries are not always repeated. Records with an inconclusive call do not appear. Some structures have more than one record in an assay (separate samples or runs), and their calls can disagree. Active and inactive are the calls of the source. Rule for the calls, unless noted: active = hit-call score of the fitted dose curve at least 0.9, where 1 is the maximum; inconclusive = response in the unintended direction; inactive = score below 0.9.
# Tests used:
# [1] = CEETOX_H295R_MTT_cell_viability: Viability Assessment in the CeeTox HT-H295R MTT Assay (AID 2283718; active = hit-call score of the fitted dose curve at least 0.9, where 1 is the maximum; inactive = score below 0.9;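 for AC50: curve fitted both ways so AC50 may mark viability loss or gain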)
# In short: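 MTT reduction (0.5 mg/ml, 4 h at 37 C; absorbance at 570 and 650 nm) gave viability as background-corrected percent change versus controls. H295R cells had 48 h forskolin (10 uM) prestimulation, then 48 h chemical exposure at 0.1% DMSO.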
# [2] = Tanguay_ZF_120hpf_ActivityScore_legacy: (Legacy) Oregon State University Tanguay Lab 120 Hour Post-fertilization zebrafish Assay Score for Activity (AID 2283742);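 for AC50: dechorionated Tropical 5D wild-type zebrafish embryos held singly per well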
# In short: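 Binary scoring of mortality and morphology by brightfield at 24 and 120 hpf, summarised into one activity score from 18 components relative to DMSO. Wild-type Tropical 5D zebrafish, chorion removed at 4 hpf, static exposure 6–120 hpf, 28 °C.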
# [3] = ACEA_AR_antagonist_AUC_viability: ACEA Biosciences xCELLigence Real-Time Cell Analysis on Androgen Receptor Antagonism for Viability (AID 2283776);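 note: area under impedance growth curve at 80 h after dosing as viability; hits lower the growth signal relative to DMSO meaning cytotoxicity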
# In short: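 22Rv1 human prostate cancer cells were seeded on electrode plates, monitored overnight, then exposed to eight 1:4 dilutions from 100 uM final. Impedance-based growth kinetics at 80 h gave an AUC viability endpoint normalized to DMSO.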
# [4] = ACEA_AR_agonist_AUC_viability: ACEA Biosciences xCELLigence Real-Time Cell Analysis on Androgen Receptor Agonism for Viability (AID 2283775);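 for AC50: viability read 80 hours after compound addition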
# In short: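 22Rv1 cells; impedance growth kinetics; 8-pt 1:4 dilutions from 100 uM top final, ≤0.5% DMSO; n = 2; 80 h read; AUC viability, loss-of-signal vs DMSO.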
# [5] = target: Luciferin 4-monooxygenase (Photinus pyralis) (UniProt P08659); assay: CCTE_Simmons_QuantiLum_inhib_2: CCTE's Firefly Luciferase Inhibition Assay, Simmons Lab (AID 2283767)
# In short: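 Eight test concentrations, 5 nM up to 87.5 uM final, preincubated 30min at 37C in the dark with purified luciferase (0.5% DMSO final). Detection reagent (150uM D-luciferin, 147uM dATP, 75uM CoA, pH 7.8) injected per well before kinetic luminescence read; three replicates.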
# [6] = system: zebrafish Androgen Receptor (AR), gene 100005148; assay: ATG_zfAR_XSP1: Attagene TRANS-FACTORIAL Multi-Species (XSP1) HepG2 Assay for zebrafish Androgen Receptor (AR) (AID 2283771)
# In short: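 Gain-of-signal versus DMSO was measured as reporter transcripts quantified by RT-PCR, fluorescent labelling and capillary electrophoresis after 24 h chemical exposure. The cells were HepG2 expressing a chimeric zebrafish AR-GAL4, co-stimulated with 3 nM 6-alpha-fluorotestosterone.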
# [7] = target: zebrafish Estrogen Receptor (ESR1), esr1 (gene 259252) (UniProt P57717); assay: ATG_zfER1_XSP1: Attagene TRANS-FACTORIAL Multi-Species (XSP1) HepG2 Assay for zebrafish Estrogen Receptor (ESR1) (AID 2283772)
# In short: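 HepG2 cells were transiently transfected with multiplexed GAL4-UAS reporter units driven by chimeric NR-GAL4 proteins, dosed for 24 h with 3 nM 6-alpha-fluorotestosterone present, and reporter mRNA quantified by RT-PCR and capillary electrophoresis versus DMSO.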
# [8] = system: zebrafish Estrogen Receptor (ESR2B), gene 317733; assay: ATG_zfER2b_XSP1: Attagene TRANS-FACTORIAL Multi-Species (XSP1) HepG2 Assay for zebrafish Estrogen Receptor (ESR2B) (AID 2283773)
# In short: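 Medium contained 3 nM 6-alpha-fluorotestosterone. Reporter mRNA induction by exogenous zebrafish ER2b-Gal4 chimera was read 24 h post-dose in transiently transfected HepG2 cells, using RT-PCR, fluorescent labelling, HpaI digestion and capillary electrophoresis.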
# [9] = system: frog Estrogen Receptor (ESR2), gene 100174814; assay: ATG_frER2_XSP1: Attagene TRANS-FACTORIAL Multi-Species (XSP1) HepG2 Assay for frog Estrogen Receptor (ESR2) (AID 2283774)
# In short: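 Reporter mRNA from a multiplexed TRANS system, measured by RT-PCR with fluorescent labelling and capillary electrophoresis, 24 hours after chemical exposure. Human HepG2 liver cells carried exogenous frog ER-Gal4 chimera; medium included 3 nM 6-alpha-fluorotestosterone; increases versus DMSO analysed.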
# [10] = system: frog Estrogen Receptor (ESR1), gene 398734; assay: ATG_frER1_XSP1: Attagene TRANS-FACTORIAL Multi-Species (XSP1) HepG2 Assay for frog Estrogen Receptor (ESR1) (AID 2283777)
# In short: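 HepG2 cells transiently transfected with GAL4-UAS reporter units and frog ER–Gal4 chimera were dosed for 24 h with 3 nM 6-alpha-fluorotestosterone present. Reporter mRNA was measured by RT-PCR and capillary electrophoresis; gain of signal fitted versus DMSO.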
# [11] = system: zebrafish Estrogen Receptor (ESR2A), gene 317734; assay: ATG_zfER2a_XSP1: Attagene TRANS-FACTORIAL Multi-Species (XSP1) HepG2 Assay for zebrafish Estrogen Receptor (ESR2A) (AID 2283778)
# In short: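 Reporter transcripts were quantified by RT-PCR, 6-FAM labelling, HpaI digestion and capillary electrophoresis after 24 h dosing. The cells were HepG2 transiently carrying a zebrafish ER2a–Gal4 construct plus multiplexed UAS reporters; medium contained 3 nM 6-alpha-fluorotestosterone.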
# [12] = target: chicken Estrogen Receptor (ESR1), ESR1 (gene 396099) (UniProt P06212); assay: ATG_chERa_XSP1: Attagene TRANS-FACTORIAL Multi-Species (XSP1) HepG2 Assay for chicken Estrogen Receptor (ESR1) (AID 2283779)
# In short: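 Trans-activation of an exogenous chicken ERα–Gal4 chimera read as reporter transcript (RT-PCR, fluorescent labeling, capillary electrophoresis) after 24 h compound exposure of transfected HepG2; medium held 3 nM 6-alpha-fluorotestosterone. Positive-direction fit against DMSO.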
# [13] = ArunA_CellTiter_hNC: Viability Assessment in the ArunA Biomedical's Oris Neural Crest (hNC) Cell Migration Assay (AID 2283752)
# In short: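 After a 72 h chemical exposure, viability of hNC cells is read with CellTiter Aqueous One and fitted as signal loss relative to DMSO. Cells were seeded at 60,000/well on Matrigel and cultured 16 h at 37 C beforehand.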
# [14] = ArunA_CellTiter_hNP: Viability Assessment in the ArunA Biomedical's Oris Neural Crest (hNC) Cell Migration Assay (AID 2283753)
# In short: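 Viability read with CellTiter 96 Aqueous One after 72 h chemical exposure of human hNP1 neuroprogenitors, which were plated on Matrigel in LIF/bFGF medium 16 h beforehand. Endpoint fitted in positive direction relative to DMSO.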
# [15] = ArunA_Migration_hNP: ArunA Biomedical's Oris Neuroprogenitor (hNP) Cell Migration Assay (AID 2283754)
# In short: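 Readout is calcein-AM fluorescence (ex494/em517) of cells migrating into the detection zone, relative to DMSO. hNP1 cells (H9-derived) grown on Matrigel behind stoppers 16 h, then stoppers pulled and chemical applied 72 h; cytochalasin D as control.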
# [16] = ArunA_Migration_hNC: ArunA Biomedical's Oris Neural Crest (hNC) Cell Migration Assay (AID 2283755)
# In short: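 Calcein-AM fluorescence (ex494 nm/em 517 nm) in the stopper-defined detection zone quantifies migration of hNC cells after 72 h chemical exposure; 60,000 cells/well plated on Matrigel with LIF and bFGF, 16 h pre-incubation. DMSO baseline.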
# [17] = system: chicken Androgen Receptor (AR), gene 422165; assay: ATG_chAR_XSP1: Attagene TRANS-FACTORIAL Multi-Species (XSP1) HepG2 Assay for chicken Androgen Receptor (AR) (AID 2283768)
# In short: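 Reporter mRNA read by RT-PCR with fluorescent labelling and capillary electrophoresis 24 h after chemical dosing of transiently transfected HepG2 cells. Chicken AR-Gal4 chimera, partially stimulated with 3 nM 6-alpha-fluorotestosterone; activity fitted upward relative to DMSO.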
# [18] = system: Thyroperoxidase (TPO), gene 445522; assay: CCTE_Simmons_GUA_TPO: CCTE's Guaiacol Assay for Thyroperoxidase (TPO) Inhibition, Simmons Lab (AID 2283750)
# In short: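 Porcine thyroid microsomes (25 ug) in 200mM potassium phosphate, preincubated 30 s at 37C with compound (8 concentrations, 5 nM–87.5 uM) and 35mM guaiacol; 1mM H2O2 starts reaction. Absorbance change at 450nm over first 80 s; loss of signal versus DMSO, three replicates.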
# Sequence of chicken Estrogen Receptor (ESR1), ESR1 (gene 396099) (P06212 whole entry, looked up, the tested form may be a part): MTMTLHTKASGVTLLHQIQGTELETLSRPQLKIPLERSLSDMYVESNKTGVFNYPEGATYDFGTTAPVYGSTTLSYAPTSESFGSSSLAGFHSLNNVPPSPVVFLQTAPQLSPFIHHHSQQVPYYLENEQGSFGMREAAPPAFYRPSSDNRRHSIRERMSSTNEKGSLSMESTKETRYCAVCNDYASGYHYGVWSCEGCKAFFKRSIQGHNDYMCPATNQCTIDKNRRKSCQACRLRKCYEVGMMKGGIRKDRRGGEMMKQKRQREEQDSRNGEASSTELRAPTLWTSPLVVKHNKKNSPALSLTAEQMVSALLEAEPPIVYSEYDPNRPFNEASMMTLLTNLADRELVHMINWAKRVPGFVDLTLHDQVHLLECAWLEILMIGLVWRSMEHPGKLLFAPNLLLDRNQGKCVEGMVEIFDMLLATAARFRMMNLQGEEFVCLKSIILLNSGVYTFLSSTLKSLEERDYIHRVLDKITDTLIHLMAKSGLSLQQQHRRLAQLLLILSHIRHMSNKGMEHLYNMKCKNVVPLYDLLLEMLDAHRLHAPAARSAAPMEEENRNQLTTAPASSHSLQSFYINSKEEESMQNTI
# Sequence of Luciferin 4-monooxygenase (Photinus pyralis) (P08659 whole entry, looked up): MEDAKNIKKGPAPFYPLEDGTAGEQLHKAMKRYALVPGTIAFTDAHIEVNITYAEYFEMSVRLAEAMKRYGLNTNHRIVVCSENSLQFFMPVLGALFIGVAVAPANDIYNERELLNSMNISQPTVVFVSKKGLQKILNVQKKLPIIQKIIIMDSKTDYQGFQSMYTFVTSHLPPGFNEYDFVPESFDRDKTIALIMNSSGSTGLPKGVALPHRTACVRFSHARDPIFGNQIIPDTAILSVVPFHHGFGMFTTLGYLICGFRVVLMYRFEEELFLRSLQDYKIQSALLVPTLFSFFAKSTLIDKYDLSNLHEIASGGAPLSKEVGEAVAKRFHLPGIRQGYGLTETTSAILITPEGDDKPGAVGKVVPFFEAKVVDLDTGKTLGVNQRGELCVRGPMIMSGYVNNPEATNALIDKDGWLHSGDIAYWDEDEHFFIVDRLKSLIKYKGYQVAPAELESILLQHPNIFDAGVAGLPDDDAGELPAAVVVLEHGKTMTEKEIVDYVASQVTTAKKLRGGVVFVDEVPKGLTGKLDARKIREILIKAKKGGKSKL
# Sequence of zebrafish Estrogen Receptor (ESR1), esr1 (gene 259252) (P57717 whole entry, looked up, the tested form may be a part): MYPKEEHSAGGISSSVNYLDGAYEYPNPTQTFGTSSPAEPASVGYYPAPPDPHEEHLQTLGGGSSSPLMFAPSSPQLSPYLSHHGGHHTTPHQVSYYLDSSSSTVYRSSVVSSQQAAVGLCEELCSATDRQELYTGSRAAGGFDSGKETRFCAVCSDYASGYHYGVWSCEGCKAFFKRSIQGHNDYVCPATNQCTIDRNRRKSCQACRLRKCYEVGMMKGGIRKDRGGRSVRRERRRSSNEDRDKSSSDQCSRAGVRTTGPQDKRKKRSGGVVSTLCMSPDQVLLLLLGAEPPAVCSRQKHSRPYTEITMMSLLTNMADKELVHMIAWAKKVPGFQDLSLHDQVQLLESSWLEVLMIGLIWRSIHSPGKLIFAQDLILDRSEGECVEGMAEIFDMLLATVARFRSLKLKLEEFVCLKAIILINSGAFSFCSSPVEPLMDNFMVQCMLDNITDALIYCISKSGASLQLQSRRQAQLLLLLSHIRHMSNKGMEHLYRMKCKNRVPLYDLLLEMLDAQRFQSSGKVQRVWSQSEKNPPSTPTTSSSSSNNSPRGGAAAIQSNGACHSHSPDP
smiles,measurement,setting,value
CCNc1nc(NC(C)C)nc(SC)n1,outcome,[1],inactive
same,AC50,[2],76.9 µM (active)
same,outcome,[3],inactive
CCC(C)(CC)c1cc(NC(=O)c2c(OC)cccc2OC)on1,AC50,[1],43 µM (active)
same,outcome,[2],inactive
same,outcome,[3],inactive
Cc1cc2c3c(c1)C(c1ccccc1)=N[C@@H](NC(=O)c1ccncc1)C(=O)N3CC2,outcome,[1],inactive
same,outcome,[2],inactive
same,AC50,[4],50 µM (active)
same,AC50,[3],50 µM (active)
CCOCCOC(C)=O,outcome,[1],inactive
same,outcome,[2],inactive
same,outcome,[3],inactive
Nc1ccc(-c2ccc(N)cc2)cc1,outcome,[1],inactive
same,outcome,[2],inactive
same,outcome,[3],inactive
O=C(O)C(F)(F)C(F)(F)C(F)(F)C(F)(F)C(F)(F)C(F)(F)C(F)(F)C(F)(F)C(F)(F)F,outcome,[1],inactive
same,outcome,[2],inactive
same,outcome,[5],inactive
same,AC50,[3],67.3 µM (active)
CCCCCCOC(=O)c1ccccc1C(=O)OCCCCCC,AC50,[1],25.5 µM (active)
same,outcome,[1],inactive
same,outcome,[2],inactive
same,AC50,[4],43.5 µM (active)
same,AC50,[3],50 µM (active)
Cc1ccccc1[N+](=O)[O-],outcome,[2],inactive
C=CC(N)=O,outcome,[1],inactive
same,outcome,[2],inactive
same,outcome,[3],inactive
CCC(=O)O[C@H]1CC[C@H]2[C@@H]3CCC4=CC(=O)CC[C@]4(C)[C@H]3CC[C@]12C,AC50,[1],82 µM (active)
same,outcome,[2],inactive
same,outcome,[5],inactive
Clc1ccc(C(c2ccccc2Cl)C(Cl)(Cl)Cl)cc1 (centres undefined),outcome,[1],inactive
same,outcome,[2],inactive
same,outcome,[6],inactive
same,AC50,[7],2.48 µM (active)
same,AC50,[8],752 nM (active)
same,AC50,[9],674 nM (active)
same,AC50,[4],8.75 µM (active)
same,AC50,[3],12.8 µM (active)
same,AC50,[10],0.389 µM (active)
same,AC50,[11],679 nM (active)
same,AC50,[12],291 nM (active)
O=C(NC(=O)c1c(F)cccc1F)Nc1cc(Cl)c(OC(F)(F)C(F)F)c(Cl)c1,outcome,[1],inactive
same,outcome,[2],inactive
same,outcome,[5],inactive
same,AC50,[4],50 µM (active)
same,AC50,[3],42.2 µM (active)
Cc1ccc(O)c(C)c1,outcome,[1],inactive
same,outcome,[2],inactive
same,outcome,[5],inactive
same,outcome,[3],inactive
CC#Cc1cc(C)nc(Nc2ccccc2)n1,outcome,[1],inactive
same,outcome,[2],inactive
Oc1c(Cl)c(Cl)c(Cl)c(Cl)c1Cl,outcome,[1],inactive
same,AC50,[2],1.03 µM (active)
same,outcome,[5],inactive
same,AC50,[3],29.5 µM (active)
Cc1cc(-c2ccc(N)c(C)c2)ccc1N,outcome,[1],inactive
same,outcome,[2],inactive
same,AC50,[3],7.2 µM (active) and 2.03 µM (active)
Cc1cccc(C)c1N,outcome,[1],inactive
same,outcome,[2],inactive
ClC1=C(Cl)[C@]2(Cl)[C@@H]3[C@H]4C[C@H]([C@@H]5O[C@H]45)[C@@H]3[C@@]1(Cl)C2(Cl)Cl,AC50,[1],4.96 µM (active)
same,AC50,[3],22.5 µM (active)
CCOP(=S)(OCC)SCSC(C)(C)C,outcome,[1],inactive
same,outcome,[2],inactive
same,AC50,[3],59.6 µM (active)
Cc1ccccc1CO[C@@H]1C[C@@]2(C(C)C)CC[C@]1(C)O2,outcome,[1],inactive
same,outcome,[2],inactive
same,outcome,[5],inactive
same,AC50,[4],76.7 µM (active)
same,AC50,[3],63.6 µM (active)
Oc1ccc(Cl)cc1Cl,outcome,[1],inactive
same,outcome,[2],inactive
same,outcome,[4],inactive
same,outcome,[3],inactive
c1cc2ccc3cccc4ccc(c1)c2c34,outcome,[1],inactive
same,outcome,[2],inactive
same,AC50,[3],21.4 µM (active)
Oc1ccc(C(c2ccc(O)cc2)(C(F)(F)F)C(F)(F)F)cc1,AC50,[2],45 µM (active)
same,AC50,[13],9.41 µM (active)
same,AC50,[14],12.2 µM (active)
same,AC50,[15],24.6 µM (active)
same,AC50,[16],9.68 µM (active)
same,outcome,[5],inactive
same,outcome,[17],inactive
same,outcome,[6],inactive
same,AC50,[7],187 nM (active) and 272 nM (active)
same,AC50,[8],105 nM (active) and 81.1 nM (active)
same,AC50,[9],117 nM (active) and 78.3 nM (active)
same,outcome,[3],inactive
same,outcome,[10],inactive
same,AC50,[11],26.3 nM (active) and 53.9 nM (active)
same,AC50,[12],7.8 µM (active) and 45.9 nM (active)
CCC(C)(c1ccc(O)cc1)c1ccc(O)cc1,AC50,[2],49.3 µM (active)
same,AC50,[18],189 µM (active)
same,outcome,[5],inactive
same,AC50,[3],42.4 µM (active)
CC1=C2C[C@H]3[C@@H](CC=C4C[C@@H](O)CC[C@@]43C)[C@@H]2CC[C@]12O[C@@H]1C[C@H](C)CN[C@H]1[C@H]2C,outcome,[1],inactive
same,AC50,[2],44.8 µM (active)
same,outcome,[3],inactive
CCC(C)c1cc([N+](=O)[O-])cc([N+](=O)[O-])c1O (centres undefined),AC50,[2],0.346 µM (active)
same,AC50,[3],12 µM (active)
O=S(=O)(O)C(F)(F)C(F)(F)C(F)(F)C(F)(F)F,outcome,[2],inactive
same,outcome,[4],inactive
same,outcome,[3],inactive
COS(=O)(=O)OC,outcome,[2],inactive
same,outcome,[5],inactive
same,outcome,[3],inactive
O=S(=O)(O)C(F)(F)C(F)(F)C(F)(F)C(F)(F)C(F)(F)C(F)(F)F,AC50,[2],36.6 µM (active)
same,outcome,[3],inactive
Clc1ccc(Cl)cc1,outcome,[2],inactive
same,outcome,[4],inactive
same,outcome,[3],inactive
CC(c1ccc(O)cc1)(c1ccc(O)cc1)c1ccc(O)cc1,outcome,[2],inactive
same,outcome,[5],inactive
same,AC50,[4],17.8 µM (active)
same,AC50,[3],14.6 µM (active)
